Source: PubChem BioAssay
Hits are enriched below; roughly 9.4% of the tested compounds scored in any of these assays.
ELG1 genotoxic = qHTS screen for small molecules that induce genotoxicity in human embryonic kidney (HEK293T) cells expressing luciferase-tagged ELG1. HEK293T ELG1-luciferase reporter, luminescence, 16 h. Potency, µM (series often up to 46 µM), most hits filed as activators. 330,000 compounds, 1.3% hits. AID 504466, 2011; further: nearly all actives have a fitted effect of over 60% in size
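Screening used a luciferase reporter fused to human ELG1 in HEK293T cells. Luminescence was read on a CCD plate imager after 16 hr exposure and 30 min ONE-Glo incubation.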
ELG1 DNA repair = qHTS screen for small molecules that inhibit ELG1-dependent DNA repair in human embryonic kidney (HEK293T) cells expressing luciferase-tagged ELG1; Potency, µM (series often up to 46.1 µM), hits mostly inhibitors; HEK293T ELG1-luciferase reporter, luminescence, 16 h; DNA damage induced by 5-fluorouridine; 330,000 compounds, 2.3% hits; further: nearly all actives have a fitted effect of over 55% in size
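Reporter activity after DNA damage by 5-fluorouridine is monitored. Compound-treated cells incubate 16 hr at 37 °C, then ONE-Glo is added for 30 min before luminescence reading.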
SMN2 splice up = qHTS Assay for Enhancers of SMN2 Splice Variant Expression; 210,000 compounds, 2.8% hits; AID 1458, 2008; HEK293 SMN2-luciferase splicing reporter, luminescence, 30-36 h; Potency, µM (highest dose often 46.1 µM), most hits filed as activators; further: nearly all actives have a fitted effect of over 55% in size
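HEK293 cells carry an SMN2 minigene-luciferase reporter in which exon 7 inclusion puts luciferase in frame. Cells were seeded at 2000 cells/well, attached for 10-12 hours, then exposed to compounds for 30-36 hours at 37C before ONE-Glo luminescence.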
FLuc counter = qHTS profiling assay for firefly luciferase inhibitor/activator using purifed enzyme and Km concentrations of substrates (counterscreen for miR-21 project) | Potency, µM (series often up to 57.5 µM), hits mostly inhibitors | purified FLuc, Km substrates, luminescence inhibition | Luciferin 4-monooxygenase (Photinus pyralis), P08659 | 360,000 compounds, 6.9% hits; further: nearly all actives have a fitted effect of over 55% in size
Target sequence (P08659 whole entry, looked up): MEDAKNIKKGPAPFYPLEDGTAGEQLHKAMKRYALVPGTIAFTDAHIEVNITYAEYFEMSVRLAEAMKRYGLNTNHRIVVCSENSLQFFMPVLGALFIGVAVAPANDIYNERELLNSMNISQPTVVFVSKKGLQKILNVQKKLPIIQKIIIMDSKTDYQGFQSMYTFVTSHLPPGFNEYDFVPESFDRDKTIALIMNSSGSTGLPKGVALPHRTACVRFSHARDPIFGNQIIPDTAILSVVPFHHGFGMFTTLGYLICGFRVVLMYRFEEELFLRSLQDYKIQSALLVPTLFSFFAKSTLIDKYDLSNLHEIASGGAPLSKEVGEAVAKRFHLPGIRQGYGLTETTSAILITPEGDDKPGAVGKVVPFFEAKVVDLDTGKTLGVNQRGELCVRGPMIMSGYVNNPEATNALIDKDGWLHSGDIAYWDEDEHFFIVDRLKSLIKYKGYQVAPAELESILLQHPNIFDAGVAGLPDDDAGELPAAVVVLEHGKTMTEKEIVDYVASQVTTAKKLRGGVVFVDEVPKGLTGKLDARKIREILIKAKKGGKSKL
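Biochemical qHTS of compounds, final roughly 60 µM downward over six points, against 10 nM purified firefly luciferase using Km concentrations of substrates (10 uM D-luciferin, 10 uM ATP) in Tris acetate pH 7.5 buffer; luminescence output.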
Rab9 promoter act = qHTS Assay for Rab9 Promoter Activators; Huh7 Rab9 promoter-luciferase reporter, luminescence, 24 h; Potency, µM (top dose mostly 9.22 µM), usual class: activators; 320,000 compounds, 2.8% hits; further: nearly all actives have a fitted effect of over 60% in size
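Using Huh7 cells stably transfected with Rab9 promoter–luciferase, compounds were incubated 24 h at 37 °C, 5% CO2; luciferase luminescence was read 10 min after reagent addition.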
NPC1 promoter act = qHTS Assay for NPC1 Promoter Activators. Potency, µM (top dose mostly 9.22 µM), actives largely listed as activators. AID 485313, 2010. 320,000 compounds, 2.4% hits. Huh7 NPC1 promoter luciferase reporter, 24 h; further: nearly all actives have a fitted effect of over 60% in size
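Luminescence read-out of NPC1 promoter-driven luciferase in stably transfected Huh7 cells; compounds delivered in DMSO and left 24 h at 37C, 5% CO2, qHTS titration format.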
A number is an active result; n = inactive; u = inconclusive; x = not tested or not shown; [ ] = dose if it differs, or a comment. The call rests on the fitted dose curve; in most records, active means well fitted curve in the direction sought with a large enough effect; inconclusive means small, poorly fitted or top-dose-only effect, or another doubt; inactive means no such curve, though single readings can be large; an effect the other way counts as inactive or inconclusive.

SMILES	ELG1 genotoxic	ELG1 DNA repair	SMN2 splice up	FLuc counter	Rab9 promoter act	NPC1 promoter act
COc1ccc(/C=C2\SC(=S)N(CCC(=O)Nc3cccc(C(=O)O)c3)C2=O)cc1	n	n	x	5.36µM	n	n
COc1cccc(OCC(O)CN2CCC(CN3C(=O)c4cccc5cccc(c45)C3=O)CC2)c1 (stereo not drawn)	n	u	n	n	n	n
COC(=O)N1N=C(c2ccc(Br)cc2)CC1(O)C(F)(F)F (stereo not drawn)	u	u	16µM	11µM	u	3.5µM
Cc1ccc(C)c(N2CCN(C(=O)CSCc3ccccc3Cl)CC2)c1	x	x	x	n	x	x
CCOC(=O)Cc1nnc(NC(=O)c2ccccc2OC)s1	n	n	n	16.9µM	n	n
COc1cc(-c2cc(C(=O)Nc3cccc(S(=O)(=O)N(C)C)c3)c3ccccc3n2)cc(OC)c1OC	n	u	x	n	n	n
O=C(Nc1ccc2ccccc2c1)c1cccc(F)c1	u	u	x	2.1µM	0.71µM	1.3µM
O=C(Nc1nnc(-c2ccccc2SCc2ccccc2)s1)Nc1ccccc1F	n	n	n	n	n	n
Cc1nnsc1C(=O)Nc1ccc(S(=O)(=O)N2CCCCC2)cc1	n	12µM	x	n	n	n
Cc1nc(C)c(-c2ccc(SCc3ccccc3F)nn2)s1	u	u	x	10.7µM	u	u
NC1=N[C@H](c2ccc(Cl)cc2)N(c2ccc(S(N)(=O)=O)cc2)C(N)=N1	x	x	n[9.22 µM]	x	x	x
CCOC(=O)c1c(NC(=O)COc2ccc(Cl)cc2Cl)sc2c1CCCCC2	x	x	n	n	x	x
CCCC(=O)Nc1nc(-c2ccc3c(c2)OCCO3)cs1	2.59µM	u	8.91µM	6.01µM	3.16µM	1.78µM
O=C(N/N=C/C(Cl)=C/c1ccccc1)c1ccccc1F	u	u	x	12µM	u	u
Cc1ccc(N/C=C/C(=O)c2cccs2)cc1C	u	u	2.24µM	0.19µM	3.55µM	n
COc1ccc(C(=O)NCCn2cc(SCC(=O)Nc3ccc(F)cc3)c3ccccc32)cc1	x	x	n	u	x	x
CCCOc1ccc(Cn2c(=O)sc3ccccc32)cc1	x	x	n	n	x	x
COc1ccc(C2(c3ccc(OC)cc3)NC(=O)N(CC(=O)Nc3ccccc3)C2=O)cc1	n	u	x	n	n	n
O=C(NC1CCCC1)c1cc(-c2ccc(Cl)cc2)on1	4.6µM	u	x	2.7µM	1.8µM	1.4µM
Cc1ccc(Cl)cc1NC(=O)COCc1cc(-c2ccco2)on1	x	x	x	n	x	x
Fc1ccc(COc2cccc3cccnc23)cc1	u	u	n	17µM	u	u
CC(C)c1ccc(OCC(=O)NNC(=S)NC(=O)c2cccs2)c(Br)c1	n	n	x	n	n	n
Cc1cc(C)c(C)c(C(=O)CSc2nnc(-c3ccc4[nH]c(C)c(C)c4c3)o2)c1C	n	16µM	n	n	n	n
O=C(Nc1ccncc1)c1ccc2c(c1)OCCO2	n	n	n	16.9µM	n	n
O=C1NN(c2cccc(Br)c2)C(=O)/C1=C\c1ccc(O)cc1	n	n	x	15µM	n[1.84 µM]	n
SMILES	ELG1 genotoxic	ELG1 DNA repair	SMN2 splice up	FLuc counter	Rab9 promoter act	NPC1 promoter act
CSc1ccc(CNC(=O)Cc2csc3ccccc23)cc1	x	x	n	n	x	x
COc1ccc2c(c1)sc1ncc(C(=O)NCc3cccc(C)c3)c(=O)n12	x	x	n	n	x	x
O=C(NC1=NCCS1)c1cc(-c2cccs2)nc2ccccc12	n	u	x	12µM	n	n
CCOc1ccc(Sc2cc(C(=O)NC(C)c3ccccc3)c3ccccc3n2)cc1 (stereo not drawn)	x	x	x	n	x	x
COc1ccc(C(=O)/C=C/Nc2cccc(C)n2)cc1OC	u	u	13µM	3.8µM	2µM	2.2µM
Fc1cccc(Cl)c1/C=C/c1cnc2ccccc2n1	0.517µM	u	x	0.135µM	3.98µM	u
COCCCNc1c2c3c(cccc3[nH]c1=O)C(=O)c1ccccc1-2	n	11.6µM	n	n	n	n
O=C(Nc1cccc(-c2cn3ccsc3n2)c1)c1ccccc1	n	u	n	11µM	n	n
Cc1ccc(Cl)cc1Nc1nc(-c2sc(NC(=O)C(C)(C)C)nc2C)cs1	n	n	n	n	n	n
COc1cc2c(=O)n(Cc3ccccc3Cl)c(=O)n(CC(=O)Nc3ccc(C)c(C)c3)c2cc1OC	x	x	n	n	x	x
Cn1c(SCC(=O)N2CCOCC2)nnc1-c1cccc(NC(=O)c2ccccc2F)c1	n	n	n	n	n	n
Cc1cccc2cc(/C=N/NC(=O)c3ccccc3O)c(Cl)nc12	n	23µM	n	u	n	n
O=C(Nc1cc(=O)c2ccccc2o1)N1CCCCC1	n	15µM	u	n	n	n
N/C(=N\OC(=O)COc1ccc(Cl)cc1Cl)c1ccccn1	1.16µM	u	x	0.757µM	0.708µM	0.794µM
O=c1oc(Nc2ccc(F)cc2)nc2ccccc12	u	u	n	13µM	2.5µM	2.2µM
Cc1ccc(NC(=O)C(Cc2ccccc2)n2cccc2)cc1C (stereo not drawn)	x	x	n	n	x	x
Cc1c2cn[nH]c(=O)c2c(C)n1-c1ccccc1	n	u	x	6.01µM	n	n
COCCN(C(=O)CCc1ccc(OC)cc1)c1nnc(-c2ccncc2)s1	n	u	x	n	n	n
CCC(C)NS(=O)(=O)c1ccc(NC(=O)c2cccs2)cc1 (stereo not drawn)	n	n	x	n	n	n
COc1ccc2c(Sc3ccc(Cl)cc3)c(C(=O)N3CCCCC3)[nH]c2c1	x	x	x	n	x	x
COc1ccc(NC(=O)c2cnn(-c3ccccc3)c2C)cc1	u	u	x	3.8µM	0.4µM	2.5µM
Fc1ccccc1Nc1nc2ccccc2n2nnnc12	13µM	u	u	u	u	n
COc1ccc(S(=O)(=O)N(CCc2ccccc2)CC(=O)Nc2cccc(OC)c2)cc1	x	x	n	n	x	x
COc1ccc(NC(=O)CCc2nc3ccccc3s2)c(OC)c1	n	n	n	n	n	n
COc1ccccc1OCCSc1nc2ccccc2n1CCO	n	n	x	16.9µM	n	n
SMILES	ELG1 genotoxic	ELG1 DNA repair	SMN2 splice up	FLuc counter	Rab9 promoter act	NPC1 promoter act
c1ccc(-c2cc3c(N4CCOCC4)ncnc3s2)cc1	n	u	n	n	n	n
O=C(NCc1ccc(F)cc1)c1ccc(NC(=O)N2CC3CCCN3c3ccccc32)cc1 (stereo not drawn)	x	x	n	n	x	x
COCCN(CCOC)c1nc(-c2ccc(C)cc2)nc2ccccc12	n	u	x	13.5µM	n	n
Cc1ccccc1C(=O)Nc1ccc(NC(=O)c2cccs2)cc1	x	x	3.5µM	u	x	x
COc1ccccc1CNc1cc(-c2cccc(NS(C)(=O)=O)c2)ncn1	x	x	n	x	x	x
CCc1ccc(CN(C(=O)c2oc3ccccc3c2C)C2CCS(=O)(=O)C2)cc1 (stereo not drawn)	n	u	x	n	n	n
CCCc1nnc(NC(=S)Nc2ccccc2)s1	u	u	u	u	2.5µM	u
